Experimental data: PubChem BioAssay AID504682 (Southern Research Specialized Biocontainment Screening …, 2011)
Potency and affinity values are given separately. Activity calls are given as the source filed them. A call without a number means that no potency is given here. The rule behind the calls is not given here.

Assay: cytotoxicity control, cell-based, set 2 (AID 504682)
Conditions: HepG2 cytotoxicity; series mostly up to 50 µM

SMILES	outcome
CCn1c2ccccc2c2cc(NC(=O)CSc3nc(C)cc(=O)[nH]3)ccc21	inactive
O=C(CSc1nc2ccccc2c(=O)[nH]1)NC1CCCCC1	inactive
CCc1ccc(/C=C2/C(=O)N(C)C(=S)N2CC(=O)OC)s1	inactive
CCOC(=O)COn1c2c(c3c4no[n+]([O-])c4ccc31)CCCC2	inactive
CCOC(=O)CSc1nc(C)c(C)c(=O)[nH]1	inactive
CCOC1OC(=O)C(Cl)=C1Nc1ccccc1C (centres undefined)	inactive
Cc1cc(=O)[nH]c(SCC(=O)Nc2ccccc2)n1	inactive
CN(C(=O)CSc1nc2ccccc2c(=O)[nH]1)C1CCCCC1	inactive
Cc1ccc(NC(=O)COC(=O)CCc2c[nH]c3ccccc23)cc1[N+](=O)[O-]	inactive
O=c1[nH]c(=S)[nH]c2ccccc12	inactive
CCOC(=O)C(C)Sc1ncnc2c1nnn2-c1ccc(F)cc1 (centres undefined)	inactive
Cc1nc(SCC(N)=O)[nH]c(=O)c1C	inactive
Cc1nc(SCc2ccccc2Cl)[nH]c(=O)c1C	inactive
Cc1ccc(NC(=O)C2C3/C=C\CCCCC32)cc1C (centres undefined)	inactive
COc1cc(NC(=O)C/C(C)=N/NC(=O)c2ccccn2)c(OC)cc1Cl	inactive
Cc1nc(SCC(=O)NC2CCCCC2)[nH]c(=O)c1C	inactive
Cc1c[nH]c(=S)[nH]c1=O	inactive
CCSc1nc2ccccc2c(=O)[nH]1	inactive
CCOC(=O)COc1ccc(/C=C2\NC(=S)N(CC)C2=O)cc1	inactive
COC(=O)C(C)Oc1ccc(-c2nccc(-c3ccccn3)n2)cc1 (centres undefined)	inactive

SMILES	outcome
O=C(CSc1nc(O)cc(=O)[nH]1)Nc1ccccc1	inactive
O=C(CSc1nc2ccccc2c(=O)[nH]1)NCc1ccc(Cl)cc1	inactive
CCOC(=O)CNC(=O)[C@H](Cc1ccccc1)NC(=O)OCc1ccccc1	inactive
O=C(CSc1ccccn1)NC1CCCCC1	inactive
O=C(/C=C/c1ccccc1)N1CCN(CCN2C(=O)c3cccc4cccc(c34)C2=O)CC1	inactive
O=C(CSc1ncccn1)NC1CCCCC1	inactive
CC(=NCc1ccc2c(c1)OCO2)C1=C(O)c2ccccc2C1=O	inactive
COC(=O)c1ccc(CNc2c(N3CCCC3)c(=O)c2=O)cc1	inactive
CCSc1nc(C)c(C)c(=O)[nH]1	inactive
COC(=O)C1CC(=O)N(c2ccc(OCc3ccccc3Cl)cc2)C1 (centres undefined)	inactive
O=C(CSc1nccc(=O)[nH]1)Nc1ccc(N2CCOCC2)cc1	inactive
Cc1cc(=O)[nH]c(=S)[nH]1	inactive
CC[N+](C)(CC)CCCCOc1ccc2c(c1)C(=O)c1cc(OCCCC[N+](C)(CC)CC)ccc1-2	inactive
O=C(CSc1nccc(=O)[nH]1)Nc1ccc(Oc2ccccc2)cc1	inactive
COC(=O)C(C)Oc1ccc(Cc2ncc(C(F)(F)F)cc2Cl)cc1 (centres undefined)	inactive
O=C1C(Br)=Cc2cccc3cccc1c23	inactive
Cc1[nH]c(=S)[nH]c(=O)c1C	inactive
COC(=O)CCc1nc2c(C#N)c(-c3ccc(Cl)cc3)ccn2n1	inactive
Cc1nc(SCC(=O)N(C)c2ccccc2)[nH]c(=O)c1C	inactive
